# Measured values from PubChem BioAssay.
# Active and inactive are the calls of the source.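 How the source made its calls, unless noted: active means inhibition of the reporter signal at or above 50%; inactive means inhibition below 50%.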
# Key:
# [1] = inhibitors of TNFa-induced NFkB p65 translocation, primary screen, imaging, HUVEC, MLSMR starter and 10KST1 sets (AID 438;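 active means inhibition above 20% together with a positive visual image hit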;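 further: compound added about 3h40 before a 20 min TNFalpha stimulation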;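 on inhibition: signal is the nuclear over cytoplasmic p65 intensity ratio per well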); conditions: HUVEC TNFa-induced p65 nuclear translocation; cell count: measured here: nuclei count (cytotoxicity indicator), at 2.08 µM; inhibition: at 2 µM, stronger effect = higher value, 0% TNFa-plus-vehicle, 100% no-TNFa wells
# [2] = reduction of polyQ htt aggregates in cells – imaging, exon1htt(103Q)mCFP cells, high-content imaging, primary screen (AID 483;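 active means visual image review flags a hit and inhibition of aggregation exceeds 20%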;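 further: compound exposure lasted 3 days before fixation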;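 on nuclei count: percent of the per-plate median nuclei count of sample wells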); conditions: exon1htt(103Q)mCFP cell line, aggregate imaging, at 2 µM; inhibition of aggregation: stronger effect = higher value; nuclei count: measured here: cell count, toxicity
# [3] = endothelial E-selectin expression blockers – imaging, HUVEC, immunofluorescence, MLSMR starter and 10KST1 sets, primary screen (AID 487;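 active means visually confirmed hit in the image check and inhibition above 20%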;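 on inhibition: signal is fraction of cell area covered by stained E-selectin grains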;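 on nuclei count: 100% = median nuclei count of all wells on the same plate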); conditions: HUVEC TNFalpha-induced E-selectin immunofluorescence imaging, at 2 µM; inhibition: stronger effect = higher value; nuclei count: measured here: cell number, toxicity
# [4] = target: Voltage-gated potassium channel subunit beta-2 (Rattus norvegicus) (UniProt P62483); test: inhibitors of rat Kvbeta2 reductase activity – biochemical, NADPH fluorescence, primary screen (AID 622;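 active means fluorescence slope higher than the sample average by over 3 SD, cut at about -0.22 in these data, passing the limit was not always enough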;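 further: slope of raw intensity against log time taken from 70 to 1610 s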); conditions: recombinant KvBeta, 4-cyanobenzaldehyde reduction, at 10 µM, stronger effect = higher value
# Sequence of Voltage-gated potassium channel subunit beta-2 (Rattus norvegicus) (P62483 whole entry, looked up): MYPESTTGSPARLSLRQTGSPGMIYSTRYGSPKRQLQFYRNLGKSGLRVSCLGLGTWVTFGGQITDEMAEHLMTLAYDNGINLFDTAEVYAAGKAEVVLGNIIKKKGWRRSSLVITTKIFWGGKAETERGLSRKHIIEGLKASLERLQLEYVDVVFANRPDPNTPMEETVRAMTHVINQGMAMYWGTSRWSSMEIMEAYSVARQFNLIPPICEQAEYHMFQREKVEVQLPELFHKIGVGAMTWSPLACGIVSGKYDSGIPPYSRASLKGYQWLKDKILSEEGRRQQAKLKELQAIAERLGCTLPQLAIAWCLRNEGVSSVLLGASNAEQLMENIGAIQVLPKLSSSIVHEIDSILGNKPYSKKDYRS
# [5] = target: Voltage-gated potassium channel subunit beta-2 (Rattus norvegicus) (UniProt P62483); test: enhancers of rat Kvbeta2 NADPH turnover – biochemical, NADPH fluorescence, primary screen (AID 623;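 active means NADPH fluorescence slope more negative than the mean of all samples by about 3 SD, 99.7% confidence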;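 further: fluorescence intensity change per second fitted from 20 to 320 s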); conditions: Recombinant KvBeta, NADPH fluorescence decrease slope, 10 min; at 10 µM; stronger effect = lower value
# [6] = target: Alpha-2C adrenergic receptor (Homo sapiens) (UniProt P18825); test: compounds altering alpha2C-coupled GIRK flux – cell-based, HEK293 alpha2C/GIRK1/2, thallium flux, primary screen (AID 624;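 active means fluorescence slope after compound addition differing from the mean of all screened samples at 99.7% confidence, in either direction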;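 further: slope of fluorescence ratio to pre-addition baseline per second over 15 to 24 s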); conditions: thallium flux BTC fluorescence, at 10 µM, actives lie on both sides
# Sequence of Alpha-2C adrenergic receptor (Homo sapiens) (P18825 whole entry, looked up): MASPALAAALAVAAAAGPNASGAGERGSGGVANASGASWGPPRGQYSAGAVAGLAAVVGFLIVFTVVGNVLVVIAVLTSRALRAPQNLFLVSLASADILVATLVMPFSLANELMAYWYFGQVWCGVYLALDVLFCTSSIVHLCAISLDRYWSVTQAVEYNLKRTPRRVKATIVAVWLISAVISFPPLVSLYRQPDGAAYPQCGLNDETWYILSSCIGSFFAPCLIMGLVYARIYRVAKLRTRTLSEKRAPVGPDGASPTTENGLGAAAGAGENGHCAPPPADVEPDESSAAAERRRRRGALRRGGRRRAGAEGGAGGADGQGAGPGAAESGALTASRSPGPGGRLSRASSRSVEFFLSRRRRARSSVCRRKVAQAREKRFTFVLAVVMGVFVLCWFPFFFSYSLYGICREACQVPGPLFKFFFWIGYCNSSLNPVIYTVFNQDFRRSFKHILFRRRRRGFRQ
# [7] = blockers of RIG-like receptor reporter activation – cell-based, Sendai virus stimulus, luciferase, 10K MLSCN set, TLR/RLR signaling modifier project, primary screen (AID 602276;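 active means inhibition at or above 50% at 10 µM; inactive means inhibition below 50%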;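 further: firefly luciferase from ISG56 promoter only with Renilla not read in this screen; 0% = Sendai virus plus DMSO and 100% = medium plus DMSO without virus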); conditions: HEK293 RL24 IRF3 luciferase reporter, at 10 µM, stronger effect = higher value
# [8] = TLR3 IRF3 reporter activation blockers – cell-based, poly I:C stimulus, luciferase, 10K MLSCN set, primary screen (AID 602277); conditions: HEK293-TLR3 RL24 IRF3 luciferase reporter, at 10 µM, stronger effect = higher value
Compound,cell count [1],inhibition [1],inhibition of aggregation [2],nuclei count [2],inhibition [3],nuclei count [3],fluorescence slope [4],NADPH fluorescence slope [5],slope [6],inhibition [7],inhibition [8]
COc1ccc(CN(CC(=O)NCC2CCCO2)C(=O)CNS(=O)(=O)c2ccc(C)cc2)cc1 (stereo not drawn),589,-20.2% (inactive),-5.2% (inactive),119%,-52.4% (inactive),92.4%,0.012 (inactive),-3.8e-05 (inactive),0.00362 (inactive),9.43% (inactive),3.49% (inactive)
COC(=O)CNc1nc(C2CC2)nc2c1nnn2Cc1ccccc1Cl,459,8.3% (inactive),-0.3% (inactive),83.5%,16.5% (inactive),97.5%,-0.479 (inactive),-0.000128 (inactive),0.00514 (inactive),18.2% (inactive),17.8% (inactive)
O=C(CN1c2cccc3cccc(c23)S1(=O)=O)N1CCOCC1,253,-5.5% (inactive),16% (inactive),83%,-59.8% (inactive),101%,-0.189 (inactive),-1.8e-05 (inactive),0.00514 (inactive),17% (inactive),13.6% (inactive)
O=C(NC1CCCc2ccccc21)C1CCN(c2nnc(-n3cccc3)s2)CC1 (stereo not drawn),686,-6% (inactive),-12.1% (inactive),116%,-65.3% (inactive),114%,-0.583 (inactive),-3e-05 (inactive),0.00726 (inactive),7.01% (inactive),18.7% (inactive)
COc1cccc(NC(=O)NC2(C(F)(F)F)Oc3ccccc3O2)c1,684,-12.7% (inactive),0% (inactive),105%,-125% (inactive),120%,-0.476 (inactive),-0.000362 (inactive),0.00501 (inactive),12.9% (inactive),24.9% (inactive)
N/C(=N/O)c1nc(N2CCCCC2)nc(N2CCCCC2)n1,640,-16.2% (inactive),-135% (inactive),53.7%,-50.5% (inactive),81.9%,-0.498 (inactive),8.9e-06 (inactive),0.00632 (inactive),8.03% (inactive),24.6% (inactive)
O=C(NCc1cccnc1)C1c2ccccc2C(=O)N1Cc1ccco1 (stereo not drawn),408,4.7% (inactive),7% (inactive),115%,50.4% (inactive),113%,-0.595 (inactive),-1.9e-05 (inactive),0.00603 (inactive),5.3% (inactive),11% (inactive)
CCC(C)NC(=O)c1ccccc1NC(=O)C(C)N(c1ccccc1)S(C)(=O)=O (stereo not drawn),643,3.1% (inactive),5% (inactive),108%,-7% (inactive),99.9%,-0.479 (inactive),8.2e-06 (inactive),0.00595 (inactive),5.01% (inactive),28.8% (inactive)
CC(=O)Nc1cccc(NC(=O)c2oc3ccccc3c2C)c1,343,-0.2% (inactive),0.5% (inactive),98.8%,-9.3% (inactive),112%,-0.521 (inactive),1.6e-05 (inactive),0.00572 (inactive),-37.4% (inactive),-104% (inactive)
CCn1c(=S)ccc2ccc(OC)cc21,296,5.3% (inactive),-4.2% (inactive),77.6%,-13.4% (inactive),120%,-0.599 (inactive),-9.6e-06 (inactive),0.0055 (inactive),-6.3% (inactive),29% (inactive)
CCN(C1CCCCC1)S(=O)(=O)c1ccc(OC)c(C)c1,862,-3.6% (inactive),9.9% (inactive),98.1%,-104% (inactive),128%,-0.498 (inactive),-2.3e-05 (inactive),0.00415 (inactive),-0.395% (inactive),28.2% (inactive)
Cc1cc(N=Cc2cc(Br)ccc2O)no1,330,-6.7% (inactive),-17.3% (inactive),106%,-147% (inactive),121%,-0.311 (inactive),-3.4e-05 (inactive),0.00663 (inactive),15.6% (inactive),15.7% (inactive)
CS(=O)(=O)N1CCCC(C(=O)NCCCN2CCC(Cc3ccccc3)CC2)C1 (stereo not drawn),679,-2% (inactive),15.3% (inactive),89.6%,-139% (inactive),111%,-0.602 (inactive),2e-05 (inactive),0.00628 (inactive),-7.21% (inactive),-4.47% (inactive)
CC1(C)Cc2cccc(OCC(=O)O)c2O1,635,-2.7% (inactive),-1% (inactive),100%,-111% (inactive),108%,-0.423 (inactive),-2.7e-05 (inactive),0.00676 (inactive),11.4% (inactive),17.1% (inactive)
Cc1onc(-c2ccccc2Cl)c1C(=O)NCc1cccnc1,700,1% (inactive),8.2% (inactive),97.9%,8.5% (inactive),92.3%,-0.523 (inactive),1.3e-05 (inactive),0.00593 (inactive),17.8% (inactive),19.3% (inactive)
Cc1cc(C)cc(NC(=O)C2CCCN(c3nccc(C)n3)C2)c1 (stereo not drawn),373,-6% (inactive),-20.4% (inactive),115%,-57.3% (inactive),117%,-0.463 (inactive),-8.4e-05 (inactive),0.00586 (inactive),9.71% (inactive),18.5% (inactive)
c1ccc(CN2C3=NCCCN3c3ccccc32)cc1,361,-4.7% (inactive),-10.1% (inactive),97.9%,-3.7% (inactive),117%,-0.601 (inactive),-1.3e-05 (inactive),0.00493 (inactive),11.4% (inactive),22.1% (inactive)
N=c1c(C(=O)NCc2ccc3c(c2)OCO3)cc2c(=O)n3ccccc3nc2n1Cc1cccnc1,690,-5.2% (inactive),-21.7% (inactive),72.7%,-18.5% (inactive),109%,-0.427 (inactive),3.2e-05 (inactive),0.00617 (inactive),13.3% (inactive),23.4% (inactive)
NC(=O)CSc1nnc(-c2cc3ccccc3o2)n1Cc1ccccc1,426,6.3% (inactive),-2.8% (inactive),101%,-33% (inactive),129%,-0.272 (inactive),1.6e-05 (inactive),0.003 (inactive),19.8% (inactive),18.4% (inactive)
CCCCN(CCCC)CCn1cnc2c([nH]c3ccc(OC)cc32)c1=O,569,-7.1% (inactive),0.2% (inactive),85.8%,-65.8% (inactive),105%,-0.536 (inactive),-1.1e-05 (inactive),0.00685 (inactive),4.54% (inactive),30.7% (inactive)
CCc1nnc(NC(=O)CSc2nnc3scc(-c4ccc(C)cc4)n23)s1,684,-32.6% (inactive),9.1% (inactive),96.5%,-5.3% (inactive),104%,-0.504 (inactive),-0.000345 (inactive),0.00638 (inactive),14.5% (inactive),14.2% (inactive)
Oc1ccccc1-c1cc(C(F)(F)C(F)F)[nH]n1,337,-1% (inactive),1.9% (inactive),105%,46.4% (inactive),106%,-0.332 (inactive),-2e-05 (inactive),0.00606 (inactive),-13.1% (inactive),-54.6% (inactive)
O=C(NCCCN1CCOCC1)c1cc(-c2ccc(O)cc2)on1,614,-1.6% (inactive),-5.2% (inactive),92.4%,-46.9% (inactive),114%,-0.565 (inactive),-3.8e-05 (inactive),0.00654 (inactive),2.55% (inactive),-5.13% (inactive)
FC(F)Oc1ccc(-c2csc(Cc3nnc4n3CCCCC4)n2)cc1,578,-3.5% (inactive),-9% (inactive),113%,84.7% (active),83.2%,-0.535 (inactive),7.5e-06 (inactive),0.00442 (inactive),-0.365% (inactive),-11.8% (inactive)
O=C(c1ccc(-c2ccccc2)cc1)N1CCN(c2ncccn2)CC1,332,-21.2% (inactive),11.5% (inactive),76%,-38.6% (inactive),85.3%,-0.429 (inactive),-2.4e-06 (inactive),0.00541 (inactive),2.14% (inactive),28.8% (inactive)
CN(C)c1ccc(NC(=O)Cn2cc3c(n2)CCCC3)cc1,757,-11% (inactive),17.1% (inactive),101%,-27.2% (inactive),103%,-0.406 (inactive),-4.3e-05 (inactive),0.00475 (inactive),-2.34% (inactive),-8.59% (inactive)
CC(C)Cc1nc(S(=O)(=O)c2ccc(Cl)cc2)c(N2CCOCC2)o1,570,-12.7% (inactive),-12.7% (inactive),119%,-14.6% (inactive),105%,-0.612 (inactive),-4.1e-05 (inactive),0.00543 (inactive),13.7% (inactive),12.7% (inactive)
Clc1ccc(Nc2ncnc3c2cnn3-c2ccccc2)cc1,703,0% (inactive),19% (inactive),95.2%,-14.4% (inactive),105%,-0.496 (inactive),-1.9e-05 (inactive),0.0059 (inactive),-24% (inactive),-67.8% (inactive)
